# Source: the supplement of paper PMC13380429
# Columns and labels:
# [1] = test system: Vero E6 infected with SARS-CoV-2; experiment: morphology score (similarity to uninfected cells); higher = more like uninfected cells; conditions: 24 h
# [2] = test system: Vero E6 infected with SARS-CoV-2; experiment: SARS-CoV-2 infection rate relative to infected DMSO; higher = more infection, active = 60 or less; conditions: 24 h
smiles,measurement,setting,value
O=C(O)c1ccccc1S [o-mercapto-benzoic-acid] (10 µM),morphology score,[1],0.201
same,SARS-CoV-2 infection rate,[2],101% (inactive)
Cc1ccc(C(=O)Cn2c3c(sc2=N)CCCC3)cc1 [pifithrin-alpha] (10 µM),morphology score,[1],-0.224
same,SARS-CoV-2 infection rate,[2],108% (inactive)
OCCOCCN1CCN(C(c2ccccc2)c2ccc(Cl)cc2)CC1 (configuration not stated) [hydroxyzine] (10 µM),morphology score,[1],0.0655
same,SARS-CoV-2 infection rate,[2],104% (inactive)
c1ccc(C(NCCNC(c2ccccc2)c2ccccc2)c2ccccc2)cc1 (10 µM),morphology score,[1],0.14
same,SARS-CoV-2 infection rate,[2],101% (inactive)
CN1CCN(c2ncc(-c3cc(Cl)cc(Cl)c3Cl)c(N)n2)CC1 [sipatrigine] (10 µM),morphology score,[1],0.204
same,SARS-CoV-2 infection rate,[2],82% (inactive)
NCC(O)c1ccc(O)cc1 (configuration not stated) [octopamine] (10 µM),morphology score,[1],-0.0363
same,SARS-CoV-2 infection rate,[2],114% (inactive)
C[C@]12CCC(=O)C[C@@H]1CC[C@@H]1[C@@H]2CC[C@]2(C)[C@@H](O)CC[C@@H]12 [Dihydrotestosterone] (10 µM),morphology score,[1],-0.034
same,SARS-CoV-2 infection rate,[2],110% (inactive)
CC(C)OC(=O)C(C)(C)Oc1ccc(C(=O)c2ccc(Cl)cc2)cc1 [fenofibrate] (10 µM),morphology score,[1],0.0415
same,SARS-CoV-2 infection rate,[2],101% (inactive)
Ic1cncc(OC[C@@H]2CCN2)c1 (10 µM),morphology score,[1],0.114
same,SARS-CoV-2 infection rate,[2],101% (inactive)
O=C(CCc1ccncc1)NNC(=O)N1Cc2ccccc2Oc2ccc(Cl)cc21 (10 µM),morphology score,[1],-0.103
same,SARS-CoV-2 infection rate,[2],108% (inactive)
O=c1[nH]c2ccccc2c(=O)n1CCCN1CCN(c2ccccc2)CC1 [pelanserin] (10 µM),morphology score,[1],0.0358
same,SARS-CoV-2 infection rate,[2],104% (inactive)
CC(C)(C)c1ccc(C(O)CCCN2CCC(C(O)(c3ccccc3)c3ccccc3)CC2)cc1 (configuration not stated) [terfenadine] (10 µM),morphology score,[1],0.133
same,SARS-CoV-2 infection rate,[2],96% (inactive)
CCn1cc(C(=O)O)c(=O)c2cnc(N3CCCC3)nc21 [piromidic-acid] (10 µM),morphology score,[1],0.0342
same,SARS-CoV-2 infection rate,[2],99.5% (inactive)
CCC(O)(CC(N)=O)c1ccccc1 (configuration not stated) [3-hydroxy-3-phenylpentanamide] (10 µM),morphology score,[1],0.0251
same,SARS-CoV-2 infection rate,[2],112% (inactive)
CC(=O)OCC(CCn1cnc2cnc(N)nc21)COC(C)=O [famciclovir] (10 µM),morphology score,[1],0.139
same,SARS-CoV-2 infection rate,[2],102% (inactive)
COc1ccc(C(=O)c2c(C)n(CCN3CCOCC3)c3cc(I)ccc23)cc1 (10 µM),morphology score,[1],0.116
same,SARS-CoV-2 infection rate,[2],102% (inactive)
O=C1C(=Cc2cccnc2)C(=O)c2ccccc21 (10 µM),morphology score,[1],0.19
same,SARS-CoV-2 infection rate,[2],99% (inactive)
CN(C)CCOC1=Cc2ccccc2Sc2ccc(Cl)cc21 [zotepine] (0.833333 µM),morphology score,[1],0.061
same,SARS-CoV-2 infection rate,[2],106% (inactive)
O=C(Nc1cc(C(F)(F)F)ccc1O)Nc1cc(C(F)(F)F)ccc1O (10 µM),morphology score,[1],0.119
same,SARS-CoV-2 infection rate,[2],104% (inactive)
O=S1(=O)c2cccc3cccc(c23)N1CCCN1CCN(c2ccc(F)cc2)CC1 [fananserin] (10 µM),morphology score,[1],-0.0356
same,SARS-CoV-2 infection rate,[2],108% (inactive)
N#Cc1cnc2c(Cl)cc(NCc3cn(CCN4CCCCCC4)nn3)cc2c1Nc1ccc(F)c(Cl)c1 [cot-inhibitor-1] (10 µM),morphology score,[1],0.16
same,SARS-CoV-2 infection rate,[2],104% (inactive)
c1ccc(-c2nn3c(c2-c2ccnc4cc(OCCN5CCOCC5)ccc24)CCC3)nc1 (10 µM),morphology score,[1],0.686
same,SARS-CoV-2 infection rate,[2],80% (inactive)
CC(C)CC(=O)Nc1n[nH]c2c1CN(C(=O)C1CCN(C)CC1)C2(C)C (10 µM),morphology score,[1],0.099
same,SARS-CoV-2 infection rate,[2],113% (inactive)
NCC(CC(=O)O)c1ccc(Cl)cc1 (configuration not stated) [baclofen] (10 µM),morphology score,[1],0.138
same,SARS-CoV-2 infection rate,[2],109% (inactive)
O=C1OC2(c3ccccc31)c1cc(I)c(O)c(I)c1Oc1c2cc(I)c(O)c1I [erythrosine] (0.833333 µM),morphology score,[1],0.0913
same,SARS-CoV-2 infection rate,[2],116% (inactive)
O=C(O)CSCC(=O)NC1CCSC1=O (configuration not stated) [erdosteine] (10 µM),morphology score,[1],-0.0411
same,SARS-CoV-2 infection rate,[2],104% (inactive)
CCN(Cc1ccncc1)C(=O)C(CO)c1ccccc1 (configuration not stated) [tropicamide] (10 µM),morphology score,[1],-0.0682
same,SARS-CoV-2 infection rate,[2],104% (inactive)
CCC(CO)(C(=O)OC1CC2CCC(C1)[N+]2(C)C)c1ccccc1 (configuration not stated) [troventol] (10 µM),morphology score,[1],-0.023
same,SARS-CoV-2 infection rate,[2],106% (inactive)
CC1C(=O)OC2C(O)C34C5CC(C(C)(C)C)C36C(OC(=O)C6O)OC4(C(=O)O5)C12O (configuration not stated) [ginkgolide-B] (10 µM),morphology score,[1],0.264
same,SARS-CoV-2 infection rate,[2],93% (inactive)
O=C(NCCN1CCC2(CC1)C(=O)NCN2c1cccc(F)c1)c1ccc2ccccc2c1 (10 µM),morphology score,[1],0.766
same,SARS-CoV-2 infection rate,[2],26% (active)
CC(C)c1ccc(CC(=O)N2CCC[C@@H](c3cccc(OC(C)(C)C(=O)O)c3)C2)cc1 (10 µM),morphology score,[1],0.109
same,SARS-CoV-2 infection rate,[2],96% (inactive)
Cc1cc(C)c2c(c1)[C@@H](N(Cc1cc(C(F)(F)F)cc(C(F)(F)F)c1)c1nnn(C)n1)CCCN2C[C@H]1CC[C@H](C(=O)O)CC1 [evacetrapib] (10 µM),morphology score,[1],0.0498
same,SARS-CoV-2 infection rate,[2],97% (inactive)
C[C@H](Nc1cc(NS(=O)(=O)N2CCC2)nc(SCc2cccc(F)c2F)n1)[C@@H](O)CO (10 µM),morphology score,[1],0.112
same,SARS-CoV-2 infection rate,[2],99% (inactive)
N#CC(Cc1ccc(O)cc1)c1ccc(O)cc1 (configuration not stated) [diarylpropionitrile] (10 µM),morphology score,[1],0.138
same,SARS-CoV-2 infection rate,[2],99% (inactive)
CN1CC(O)C2=C/C(=N/NC(N)=O)C(=O)C=C21 (configuration not stated) [carbazochrome] (10 µM),morphology score,[1],0.0013
same,SARS-CoV-2 infection rate,[2],113% (inactive)
NC(=O)CN1CC[C@@H](NC(=O)[C@@H]2CCCN2)C1=O (10 µM),morphology score,[1],0.096
same,SARS-CoV-2 infection rate,[2],110% (inactive)
CN1C2C=C(c3sccc3Br)CC1CC2 (configuration not stated) (10 µM),morphology score,[1],0.427
same,SARS-CoV-2 infection rate,[2],69.5% (inactive)
CN1C(=O)OC(C)(C)C1=O [trimethadione] (10 µM),morphology score,[1],0.1
same,SARS-CoV-2 infection rate,[2],106% (inactive)
C[C@@H]1CC[C@H]2C(C)(C)[C@H]3C[C@@]12CC[C@@]3(C)O [cedrol] (10 µM),morphology score,[1],0.0579
same,SARS-CoV-2 infection rate,[2],95.5% (inactive)
C[C@@H](c1ccc2nccn2c1)n1nnc2ncc(-c3cnn(C)c3)nc21 [savolitinib] (10 µM),morphology score,[1],-0.18
same,SARS-CoV-2 infection rate,[2],104% (inactive)
CCN(Cc1ccc(Cl)nc1)/C(=C/[N+](=O)[O-])NC [nitenpyram] (10 µM),morphology score,[1],0.0591
same,SARS-CoV-2 infection rate,[2],101% (inactive)
CS(=O)(=O)c1ccc(-c2cn3ccccc3n2)cc1 [zolimidine] (10 µM),morphology score,[1],0.211
same,SARS-CoV-2 infection rate,[2],85% (inactive)
Nc1nc(-c2ccc(Cl)c(Cl)c2)c(-c2ccncc2)s1 (10 µM),morphology score,[1],0.37
same,SARS-CoV-2 infection rate,[2],99.5% (inactive)
CC1(C)OC(=O)C(OCC2CC2)=C1c1ccc(S(C)(=O)=O)cc1 [firocoxib] (10 µM),morphology score,[1],0.218
same,SARS-CoV-2 infection rate,[2],84.5% (inactive)
N#Cc1cccc(C(=O)Nc2cc(-c3ccccc3)nn2-c2ccccc2)c1 (10 µM),morphology score,[1],-0.166
same,SARS-CoV-2 infection rate,[2],104% (inactive)
Clc1ccc(C(Cn2ccnc2)OCc2ccsc2Cl)c(Cl)c1 (configuration not stated) [tioconazole] (10 µM),morphology score,[1],-0.0375
same,SARS-CoV-2 infection rate,[2],106% (inactive)
CN(C)CCc1c[nH]c2ccc(Cn3cncn3)cc12 [rizatriptan] (10 µM),morphology score,[1],-0.00598
same,SARS-CoV-2 infection rate,[2],114% (inactive)
Nc1nccc2c1ncn2C1C=C(CO)C(O)C1O (configuration not stated) [3-deazaneplanocin-A] (10 µM),morphology score,[1],-0.104
same,SARS-CoV-2 infection rate,[2],112% (inactive)
O=C1NCCc2[nH]c(-c3ccncc3)cc21 (0.833333 µM),morphology score,[1],0.0617
same,SARS-CoV-2 infection rate,[2],106% (inactive)
CCN(CC)CCCCN1c2ccccc2Oc2ccc(Cl)cc21 (0.833333 µM),morphology score,[1],0.331
same,SARS-CoV-2 infection rate,[2],93% (inactive)
O=c1n(CC2CO2)c(=O)n(CC2CO2)c(=O)n1CC1CO1 (configuration not stated) [teroxirone] (10 µM),morphology score,[1],-0.0418
same,SARS-CoV-2 infection rate,[2],115% (inactive)
